# Results as given in PubChem BioAssay AID1053183 (Broad Institute, 2014).
# Potency and affinity values are given separately. Activity calls are given as the source filed them.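 The calls were made as follows: active = cytotoxic compounds with fitted half-maximal concentration at most double the highest valid dose; inconclusive = flat curve with moderate signal loss, or unreliable fit; inactive = the rest.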
# Assay: cytotoxicity in HepG2 cells, dose response, cytotoxicity control, cell-based, cherry-picked samples (AID 1053183)
# Conditions: HepG2 viability, CellTiter-Glo ATP luminescence, 72 h; series mostly up to 26 µM
row,SMILES,outcome
1,CO[C@@H](CN(C)Cc1cc(F)ccc1F)[C@@H](C)CN(C(=O)Nc1ccc(C(F)(F)F)cc1)[C@H](C)CO,inactive
2,COc1cccc(-c2cccc(-c3nc(C(=O)Nc4ccc(-c5ccccc5)cc4)cc4c3[C@@H](CCO)N(S(=O)C(C)(C)C)C4)c2)c1 (stereo partly drawn),inactive
3,CNC[C@@H]1Oc2cc(C#Cc3ccccc3OC)ccc2S(=O)(=O)N([C@H](C)CO)C[C@H]1C,inactive
4,C[C@H](CO)N1C[C@H](C)[C@@H](CN(C)Cc2ccccc2)Oc2c(NC(=O)Cc3cn(C)c4ccccc34)cccc2C1=O,inactive
5,C/C=C/c1ccc([C@H]2[C@@H](CO)N3C(=O)CN(Cc4ccc(F)cc4)C[C@@H]23)cc1,inactive
6,COc1ccc2c3c(n(C)c2c1)[C@@H](CO)N(CC1CC1)CC31CN(C(=O)c2ccc3c(c2)OCO3)C1,inactive
7,C[C@@H]1CN([C@@H](C)CO)C(=O)Cc2cc(NC(=O)C3CCCCC3)ccc2O[C@@H]1CN(C)Cc1ccc(Cl)c(Cl)c1,inactive
8,CN(C)C(=O)c1cccc(-c2ccc(C3[C@@H]4CN(Cc5ccccc5F)C[C@H]3N4)cc2)c1 (stereo partly drawn),inactive
